# Laboratory results: PubChem BioAssay (NCI)
# About 83,000 compounds went through this panel and 20% of them were active in at least one assay; those are over-represented in the sample as a whole.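 For each line, cells grew in 96-well plates with the test compound present at a single concentration for 48 hours.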 A number with no mark means an inactive call. Activity calls are given as the source filed them. Rule for the calls: active = growth percent below 10; inactive = the rest.
# Tested on: HL-60(TB) leukemia
# Assay: NCI-60 one-dose screen, 48 h (100 = growth as untreated, 0 = no growth, -100 = all killed)
# Conditions: 10 µM unless noted
row,Compound,growth
1,O=C(/C=C1\C=CN(CCCCF)c2ccccc21)n1ccc2ccccc21,121%
2,Cc1cnc2nc(NN)[nH]n12,100%
3,CN1CCN(Cc2ccc(NC(=O)c3cncc(C#Cc4cnc5[nH]ncc5c4)c3)cc2C(F)(F)F)CC1,8.94% (active)
4,Cc1csc(/N=C(N)/N=C(\N)c2cccc(Br)c2)n1,91.3%
5,COc1ccc(-c2nn(-c3ccccc3)cc2/C=C/C(=O)c2ccc(NC(=O)CCCCCCC(=O)NO)cc2)cc1,116%
6,Brc1ccc2[nH]cc(-c3nn4cc(-c5nccs5)nc4s3)c2c1,59.1%
7,c1ccc2c(NCCCn3ccnc3)c3oc4ccccc4c3nc2c1,-1.2% (active)
8,COC(=O)CNC(=O)c1cccc(-c2cc(=O)c3c(OC)c(OC)c(OC)cc3o2)c1,109%
9,Brc1cc(-c2cc(-c3ccc4c(c3)OC=CO4)[nH]n2)cs1,91.6%
10,COc1ccc(CNS(=O)(=O)/N=C2\NC(=O)NC2=C(Cl)Cl)cc1,-11.1% (active)
11,CC[C@]12C=CCN3CC[C@]4(C(=C(C(=O)OC)C1)Nc1cc5c(cc14)[C@@H]1[C@H](O5)[C@@H](O)[C@@]4(CC)CC(C(=O)OC)=C5Nc6cc(O)ccc6[C@@]56CCN1C46)C32 (stereo partly specified),-9.82% (active)
12,CC1=CC(=O)CC(C)(C)[C@@]1(O)/C=C/C(C)=C\C(=O)O,-41.9% (active)
13,COc1c(N2CC3CCCNC3C2)c(F)cc2c(=O)c(C(=O)N/N=C/c3ccc4c(c3)OCO4)cn(C3CC3)c12 (stereo unspecified),75.8%
14,COc1ccc(COc2ccc(/C=C3\C(=O)Nc4ccccc43)cc2OC)cc1,115%
15,COc1cccc(N2CCN(c3ncnc4c3[nH]c3ccc(F)cc34)C[C@H]2C)c1,33%
16,COc1cc2oc(-c3cccc(C(=O)N[C@@H](CC(C)C)C(=O)OC(C)(C)C)c3)cc(=O)c2c(OC)c1OC,76.8%
17,O=C(N/N=C\c1ccc(Cl)cc1)c1ccc2nc(-c3ccc(Br)cc3)[nH]c2c1,41.5%
18,CCN1C(=S)N(CC)C2C1N=C(SC)N2/N=C/C=C/c1ccccc1[N+](=O)[O-] (stereo unspecified),84.3%

row,Compound,growth
1,Nc1nc(-c2cccc([N+](=O)[O-])c2)c(N=Nc2cccc(Cl)c2)s1,56.4%
2,CCOC(=O)C(=O)Nc1ccc2c(ccn2C(=O)c2cccc(F)c2)c1,99.2%
3,Clc1ccc2c(NCCCn3ccnc3)c3oc4ccc(Cl)cc4c3nc2c1,78.6%
4,C#C[C@]1(O)CC[C@H]2[C@@H]3CC=C4c5sc(Nc6cc(Cl)ccn6)nc5CC[C@]4(C)[C@H]3CC[C@@]21C,2.68% (active)
5,CN(C)c1ccc(/C=N/Nc2nc(N/N=C/c3ccc(N(C)C)cc3)nc(N3CCCCC3)n2)cc1,-38% (active)
6,CCOC(=O)c1ccccc1NC1=C(Cl)C(=O)c2nc(C)ccc2C1=O,70.9%
7,CCc1cccc2c3c(sc12)C(c1ccc(Cl)cc1)C(C#N)=C(/N=C/c1ccc(Cl)cc1)O3 (stereo unspecified),-6.78% (active)
8,CN1CCN(Cc2ccc(NC(=O)c3cncc(C#Cc4cnc5ccc(N6CCSCC6)nn45)c3)cc2C(F)(F)F)CC1,-41.6% (active)
9,O=C(NCCNc1cc(-c2cn(-c3ccccc3)nc2-c2cccc(O)c2)ccn1)Nc1cc(C(F)(F)F)cc(C(F)(F)F)c1,97%
10,Nc1ccccc1NC(=O)c1ccc(NC(=O)C/C=C/c2cccnc2)cc1,12.6%
11,Cc1nc(-c2cc3ccccc3oc2=O)ccc1C(=O)/C=C/c1ccc(Cl)c(Cl)c1,97.9%
12,CN(C)CCCNc1c2ccc(Cl)cc2nc2c1oc1ccc(Cl)cc12,-53.9% (active)
13,Nc1nc(N)c2c(n1)NC(c1ccc(C(F)(F)F)cc1)CC(c1ccc(Nc3nc(NCCO)nc(Nc4ccc(Cl)cc4)n3)cc1)=N2 (stereo unspecified),-28.3% (active)
14,OC1CCN(CCCOc2c3ccccc3nc3c2oc2ccc(Cl)cc23)CC1,14.4%
15,Fc1ccc(-c2cc3nc(C(Cl)Cl)nc(-c4ccccc4)n3n2)cc1,-17.3% (active)
16,O=C(CCCCCCNC(=O)C(O)(O)C(F)(F)F)Nc1ccc(-c2ccccc2)cc1,13.1%
17,N[C@@H](Cc1cn(-c2ccnc3ccccc23)nn1)C(=O)O,110%
18,C[C@@H]1C[C@H]2C(=O)O[C@@H](C)C(NC(=O)[C@H](Cc3cc(F)cc(F)c3)NC(=O)Nc3ccc(Cl)cc3F)C(=O)N3CCC[C@H]3C(=O)N3CCCC[C@H]3C(=O)N[C@@H](CO)C(=O)N2C1 (stereo partly specified),13.5%
